{"source": "PubChem BioAssay", "note": "Inconclusive results are not listed. Active and inactive are the calls of the source. Rule as the data show it: active = fluorescence slope change above about 50%; inconclusive = mostly about 31% to 49%; inactive = weaker than that."}
{"target": "ATP-dependent translocase ABCB1 (Homo sapiens) (UniProt P08183)", "sequence (P08183 whole entry, looked up)": "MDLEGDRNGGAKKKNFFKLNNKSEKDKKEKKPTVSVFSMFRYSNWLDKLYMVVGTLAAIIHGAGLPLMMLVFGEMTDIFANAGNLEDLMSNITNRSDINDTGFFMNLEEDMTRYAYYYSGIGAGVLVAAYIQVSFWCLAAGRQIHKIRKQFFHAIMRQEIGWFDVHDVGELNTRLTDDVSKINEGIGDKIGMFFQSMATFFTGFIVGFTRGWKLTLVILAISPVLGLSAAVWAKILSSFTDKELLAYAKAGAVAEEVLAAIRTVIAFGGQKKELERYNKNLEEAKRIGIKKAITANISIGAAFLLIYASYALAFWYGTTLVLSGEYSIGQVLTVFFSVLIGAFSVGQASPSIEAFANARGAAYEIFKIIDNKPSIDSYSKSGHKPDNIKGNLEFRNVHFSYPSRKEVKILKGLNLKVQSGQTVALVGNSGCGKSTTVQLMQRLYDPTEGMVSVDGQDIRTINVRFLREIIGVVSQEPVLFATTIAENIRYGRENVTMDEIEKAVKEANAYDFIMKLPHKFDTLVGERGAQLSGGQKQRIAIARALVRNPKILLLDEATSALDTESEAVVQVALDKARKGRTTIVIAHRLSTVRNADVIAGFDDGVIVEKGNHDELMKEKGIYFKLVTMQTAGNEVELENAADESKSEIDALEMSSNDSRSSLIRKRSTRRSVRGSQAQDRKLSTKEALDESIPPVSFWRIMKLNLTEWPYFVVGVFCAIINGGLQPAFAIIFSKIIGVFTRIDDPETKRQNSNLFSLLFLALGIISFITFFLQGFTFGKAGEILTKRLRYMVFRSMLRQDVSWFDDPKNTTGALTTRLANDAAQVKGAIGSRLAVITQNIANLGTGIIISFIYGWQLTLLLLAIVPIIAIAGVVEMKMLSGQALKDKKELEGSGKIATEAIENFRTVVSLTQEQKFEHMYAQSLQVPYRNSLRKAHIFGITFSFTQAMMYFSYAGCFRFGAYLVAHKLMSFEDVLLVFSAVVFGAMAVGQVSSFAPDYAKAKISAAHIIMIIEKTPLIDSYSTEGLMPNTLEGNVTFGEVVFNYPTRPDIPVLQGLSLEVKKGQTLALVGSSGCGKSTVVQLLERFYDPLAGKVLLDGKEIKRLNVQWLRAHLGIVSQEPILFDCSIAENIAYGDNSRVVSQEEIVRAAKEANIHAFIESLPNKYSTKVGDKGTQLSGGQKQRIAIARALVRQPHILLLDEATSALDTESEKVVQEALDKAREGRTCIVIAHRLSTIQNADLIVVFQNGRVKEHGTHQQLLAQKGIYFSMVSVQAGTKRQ", "assay": "MDR1 (ABCB1) efflux transporter inhibition, cell-based (AID 377)", "settings": "MDR1-expressing cells, fluorescent substrate accumulation slope; stronger effect = higher value; concentration not given here"}
{"molecule": "CC(C)NNC(=O)c1ccncc1", "fluorescence slope change": "97.9% (active)"}
{"molecule": "CCN(CC)Cc1cc(Nc2ccnc3cc(Cl)ccc23)ccc1O", "fluorescence slope change": "54.8% (active)"}
{"molecule": "Cc1cc2cc3c(C)cc(=O)oc3c(C)c2o1", "fluorescence slope change": "18.1% (inactive)"}
{"molecule": "CN1CCC(=C2c3ccccc3Sc3ccccc32)CC1", "fluorescence slope change": "107% (active)"}
{"molecule": "CCn1cc(C(=O)O)c(=O)c2cc3c(cc21)OCO3", "fluorescence slope change": "56.5% (active)"}
{"molecule": "CCCCC(CC)CN=C(N)NC(N)=NCCCCCCN=C(N)NC(N)=NCC(CC)CCCC", "note": "(centres undefined)", "fluorescence slope change": "152% (active)"}
{"system": "not listed separately", "assay": "polyglutamine-triggered caspase-3 activation inhibitors, cell-based (AID 1583)", "settings": "polyglutamine-induced caspase-3 activation, cell assay; stronger effect = higher value;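 tested at 10 µM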", "units": {"inhibition": "%"}}
{"molecule": "Nc1ccc(N=Nc2ccccc2)c(N)n1", "inhibition": 8.8}
{"molecule": "CC(C)NNC(=O)c1ccncc1", "inhibition": 12.9}
{"molecule": "Cc1cc2cc3c(C)cc(=O)oc3c(C)c2o1", "inhibition": -5.8}
{"molecule": "CC/C(=C(/CC)c1ccc(O)cc1)c1ccc(O)cc1", "inhibition": 48.1}
{"molecule": "CN1CCC(=C2c3ccccc3Sc3ccccc32)CC1", "inhibition": -31.4}
{"molecule": "CCCCCCCCNC(C)C(O)c1ccc(SC(C)C)cc1", "note": "(centres undefined)", "inhibition": 71.7}
{"molecule": "Cc1cc(O)cc(C)c1Cl", "inhibition": 0.93}
{"molecule": "CCn1cc(C(=O)O)c(=O)c2cc3c(cc21)OCO3", "inhibition": -14.8}
{"molecule": "CCN(CC)C(C)CN1c2ccccc2Sc2ccccc21", "note": "(centres undefined)", "inhibition": -20.5}
{"molecule": "CCCCC1C(=O)N(c2ccccc2)N(c2ccc(O)cc2)C1=O", "note": "(centres undefined)", "inhibition": -30.1}
{"molecule": "CC1=NN(c2ccccc2)C(=O)C1", "inhibition": -19.6}
{"molecule": "CCCCNc1ccc(C(=O)OCCN(C)C)cc1", "inhibition": 3.42}
{"molecule": "O=C1C(O)=C(O)C(=O)C(O)=C1O", "inhibition": 0.61}
